The structures appear in SMILES notation. Inconclusive results are not listed. The source made the active and inactive calls. Calls come from the whole dose curve; as a rule, active = well fitted inhibition curve with a large enough effect; inconclusive = small, poorly fitted or top-dose-only effect; inactive = no such curve, though single readings can be large or run the other way.
% is set by controls: 0 for no effect and ±100 for the full control effect; potency is the fitted concentration of half-maximal effect.

Sequence of Cytochrome P450 3A4 (Homo sapiens) (P08684 whole entry, looked up): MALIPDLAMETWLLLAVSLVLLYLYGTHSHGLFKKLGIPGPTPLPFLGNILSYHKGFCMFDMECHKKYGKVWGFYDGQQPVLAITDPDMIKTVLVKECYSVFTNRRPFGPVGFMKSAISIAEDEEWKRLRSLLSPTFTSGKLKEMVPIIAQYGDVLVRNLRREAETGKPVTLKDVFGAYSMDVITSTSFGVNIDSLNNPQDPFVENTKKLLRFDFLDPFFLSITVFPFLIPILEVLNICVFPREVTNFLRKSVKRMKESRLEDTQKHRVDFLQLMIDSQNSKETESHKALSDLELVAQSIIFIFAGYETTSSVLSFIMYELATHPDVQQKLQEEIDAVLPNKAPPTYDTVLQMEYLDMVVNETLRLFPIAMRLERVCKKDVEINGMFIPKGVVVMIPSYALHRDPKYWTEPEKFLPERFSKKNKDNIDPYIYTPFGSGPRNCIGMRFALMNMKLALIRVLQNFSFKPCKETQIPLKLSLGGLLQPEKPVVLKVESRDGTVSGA
Sequence of Cytochrome P450 2C9 (Homo sapiens) (P11712 whole entry, looked up): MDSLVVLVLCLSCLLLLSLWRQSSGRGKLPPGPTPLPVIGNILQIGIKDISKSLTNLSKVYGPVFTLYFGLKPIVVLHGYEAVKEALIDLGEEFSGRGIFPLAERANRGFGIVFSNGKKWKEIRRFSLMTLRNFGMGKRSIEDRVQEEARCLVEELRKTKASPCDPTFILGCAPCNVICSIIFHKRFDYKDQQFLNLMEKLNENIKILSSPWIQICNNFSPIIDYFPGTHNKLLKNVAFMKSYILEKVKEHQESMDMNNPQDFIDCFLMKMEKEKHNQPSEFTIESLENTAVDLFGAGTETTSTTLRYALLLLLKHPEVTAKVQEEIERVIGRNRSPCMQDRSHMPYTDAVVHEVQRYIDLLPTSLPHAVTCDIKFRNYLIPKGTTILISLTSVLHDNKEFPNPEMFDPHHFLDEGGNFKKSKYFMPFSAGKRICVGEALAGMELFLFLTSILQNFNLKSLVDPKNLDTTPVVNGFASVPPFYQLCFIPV

In the first experiment the target is Cytochrome P450 2C9 (Homo sapiens) (UniProt P11712). The experiment can be described thus: qHTS Assay for Inhibitors and Substrates of Cytochrome P450 2C9 (AID 883). Note: nearly all actives have a fitted effect of over 60% in size. The settings on record: recombinant CYP2C9, luciferin-H luminescence, 60 min; series mostly up to 57.1 µM; activity change, negative = inhibition: at the top concentration. An outline of the steps:
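Human CYP2C9 (10nM) hydroxylated Luciferin-H (100uM, at its KM) to luciferin in 25mM KPO4. Compound was preincubated 10 min at 37C, then NADPH regeneration started a 60 min reaction at 37C. Luminescence was read after detection reagent, normalized to 57uM sulphaphenazole.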
For orientation: In qHTS, concentration-response curves come from the screen itself.
For the compound `CCC/C=C(\CCC)C(NS(=O)(=O)c1ccc(C(F)(F)F)cc1)c1ccc(C(=O)OC)cc1` (stereo not drawn), the Potency was 3.16 µM (active).
In the case of `CC(C)[C@@H](CC(=O)N[C@@H]1CCCC[C@H]1C(=O)N[C@H](CC(=O)N[C@@H](CCC(=O)O)CC(=O)O)Cc1c[nH]c2ccccc12)NC(=O)C[C@H](Cc1ccccc1)NC(=O)[C@@H]1CCCC[C@H]1N`, the “activity change, negative = inhibition” value was -4.85% (inactive).
As for `CCC/C=C(\CCC)C(NS(=O)(=O)c1cccs1)c1ccc(C(=O)OC)cc1` (stereo not drawn), the Potency is 2 µM (active).
For the compound `CC(C)C[C@@H](CC(=O)N[C@@H](CCC(=O)O)CC(=O)O)NC(=O)[C@@H]1CCCC[C@H]1NC(=O)C[C@@H](NC(=O)C[C@H](Cc1c[nH]c2ccccc12)NC(=O)[C@@H]1CCCC[C@H]1N)C(C)C`, the “activity change, negative = inhibition” value is -15.9% (inactive).
For the compound `CCC/C=C(\CCC)C(NS(=O)(=O)c1ccc(Cl)cc1)c1ccc(C(=O)OC)cc1` (stereo not drawn), the Potency is 3.16 µM (active).
As for `NCCC[C@@H](CC(=O)N[C@@H]1CCNC[C@H]1C(=O)N[C@H](CC(=O)N[C@@H](CCC(=O)O)CC(=O)O)Cc1ccccc1)NC(=O)C[C@H](CO)NC(=O)[C@@H]1CCCC[C@H]1N`, the “activity change, negative = inhibition” value was -11.9% (inactive).
As to `CCCC[C@@H]1C[C@H]1C(NC(=O)c1ccco1)c1ccc(Cl)cc1` (stereo partly drawn), the Potency is 3.98 µM (active).
Still for that read-out and setting: for `CCC/C=C(\CCC)C(NC(=O)OCC(C)C)c1ccc(C(=O)OC)cc1` (stereo not drawn) the value was 3.98 µM (active).
In the case of `COC(=O)[C@@]1(Cc2ccccc2)[C@H]2c3cc(C(=O)N4CCCC4)n(Cc4ccccn4)c3C[C@H]2CN1C(=O)c1ccccc1`, the Potency was 0.199 µM (active).
As for `CC(C)c1cccc2c([Si](C)(C)C)c3c(nc12)-c1cccc(=O)n1C3`, the Potency is 2 µM (active).
`C[C@@H](C(=O)NCCc1c[nH]c2ccccc12)[C@H]1C[C@]1(C)[C@H](NC(=O)OCc1ccccc1)c1ccccc1`: the Potency was 0.631 µM (active).

Another experiment deals with Cytochrome P450 3A4 (Homo sapiens) (UniProt P08684). The experiment can be described thus: qHTS Assay for Inhibitors and Substrates of Cytochrome P450 3A4 (AID 884). Note: nearly all actives have a fitted effect of over 50% in size. The settings on record: recombinant CYP3A4, Luciferin-PPXE luminescence; series mostly up to 57.1 µM; activity change, negative = inhibition: at the top concentration. An outline of the steps:
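Luminescent readout of luciferin produced by CYP3A4 (20 nM) dealkylation of Luciferin-PPXE, 25 uM (its KM). NADPH-driven reaction ran 60 min at RT after 10 min compound preincubation; data scaled to 57 uM ketoconazole as 100% inhibition.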
As to `COc1ccc(COC2OC[C@]3(C)[C@H]4C5=C(CN3C(=O)OC(C)(C)C)[C@H](C)C(CO)C(CO)C5CC[C@@H]24)cc1` (stereo partly drawn), the Potency is 7.94 µM (active).
In the case of `CC1(C)C(=O)C(c2ccccc2)=C2CN3C(=O)N(CCc4ccccc4)C(=O)C3(Cc3ccc(C(F)(F)F)cc3)C=C21` (stereo not drawn), the Potency is 2 µM (active).
Consider `COC(=O)[C@@]1(Cc2ccccc2)[C@@H]2C(=CC(=O)[C@H]2CC(=O)C(=O)N(C)C)CN1C(=O)c1ccccc1`, for which the Potency was 7.94 µM (active).
Regarding `CCC/C=C(\CCC)C(NS(=O)(=O)c1cccs1)c1ccc(C(=O)OC)cc1` (stereo not drawn), the Potency was 3.16 µM (active).
Regarding `CCC/C=C(\CCC)C(NS(=O)(=O)c1cccc2cccnc12)c1ccc(-c2ccccc2)cc1` (stereo not drawn), the Potency is 3.16 µM (active).
On to `CCC/C=C(\CCC)C(NC(=O)Cc1ccccc1)c1ccc(C(=O)OC)cc1` (stereo not drawn), for which the Potency is 3.98 µM (active).
With `CCCC[C@H]1C[C@@H]1[C@@H]1N(P(=O)(c2ccccc2)c2ccccc2)C[C@@](O)(c2ccccc2)CC12CC2`, the Potency was 2 µM (active).
The same measure, in the same setting: with `CCC/C=C(\CCC)C(NS(=O)(=O)c1ccccc1)c1ccc(C(F)(F)F)cc1` (stereo not drawn) the figure was 6.31 µM (active).
`CCC/C=C(\CCC)C(NS(=O)(=O)c1ccc(Cl)cc1)c1ccccc1` (stereo not drawn): the Potency is 7.94 µM (active).
On the same count and under the same terms, for `CCC/C=C(\CCC)C(NS(=O)(=O)c1ccc(Cl)cc1)c1ccc(C(=O)OC)cc1` (stereo not drawn) the value was 3.98 µM (active).
Take `CCCC[C@@H]1C[C@H]1C(NC(=O)c1ccco1)c1ccc(Cl)cc1` (stereo partly drawn): the “activity change, negative = inhibition” value is -94.5% (inactive).
Regarding `C=C(CC1([C@@H](NP(=O)(c2ccccc2)c2ccccc2)[C@H]2C[C@@H]2CCCC)CC1)c1cccc(OC)c1`, the Potency was 2.51 µM (active).
Take `Cc1ccc(CNC(=O)[C@H]2C[C@@H]2[C@H](NP(=O)(c2ccccc2)c2ccccc2)c2ccccc2)c(F)c1F`: the Potency is 0.316 µM (active).
For the compound `COC(=O)[C@@]1(Cc2ccc(F)cc2)[C@H]2c3cc(C(=O)N(C)C)n(Cc4ccc(C)c(F)c4F)c3C[C@H]2CN1C(=O)c1ccccc1`, the Potency is 0.794 µM (active).
For `COC(=O)[C@@]1(Cc2ccccc2)[C@H]2c3cc(C(=O)N4CCCC4)n(Cc4ccccn4)c3C[C@H]2CN1C(=O)c1ccccc1`, the Potency is 2 µM (active).
For the compound `C[C@@H](C(=O)NCCc1c[nH]c2ccccc12)[C@H]1C[C@]1(C)[C@H](NC(=O)OCc1ccccc1)c1ccccc1`, the Potency was 1.58 µM (active).
Turning to `CCCC[C@@H]1C[C@H]1C(NC(=O)c1cccs1)c1ccc(Cl)cc1` (stereo partly drawn), the Potency was 5.01 µM (active).

The record behind these values is PubChem BioAssay (NCATS).
